# Source: PubChem BioAssay
# For part of these data: Results with a measured potency or affinity are listed apart. Active and inactive are the calls of the source.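 Rule for the calls, unless noted: active = earlier screen potentiator hit that boosts the TRPC4 ion channel at some dose, with a dose response; inactive = no potentiation, no dose response, or not a prior hit.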
# What was measured:
# [1] = system: TRPC4 beta (transient receptor potential cation channel C4), mouse; assay: activators of mouse TRPC4 channel, confirmation, cell-based, Fluo4 calcium, HEK293 TRPC4beta/mu-opioid, duplicates, 10 µM (AID 2426;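 active = fluorescence ratio normalized to control raised more than 50% in primary screen plus both repeat runs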); conditions: Fluo4 calcium fluorescence, at 10 µM; stronger effect = higher value
# [2] = system: transient receptor potential cation channel C4 beta (TRPC4), mouse; assay: activators of mouse TRPC4 channel, confirmation, cell-based, second round, Fluo4, HEK293 TRPC4beta/mu-opioid, 1 µM (AID 2461;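 active = primary screen active and over 50% activation in each of two duplicate runs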); conditions: Fluo4 calcium fluorescence, at 1 µM; stronger effect = higher value
# [3] = system: TRPC4 (transient receptor potential cation channel C4 beta), mouse; assay: positive allosteric modulators of mouse TRPC4, confirmation, cell-based, second round, Fluo-4, HEK293 TRPC4beta/mu-opioid, 1 µM (AID 2554;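 active = primary screen hit whose fluorescence ratio, in both repeats, exceeds the weak agonist control mean by 3 SD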); conditions: DAMGO EC20, Fluo-4 calcium flux, at 1 µM; stronger effect = higher value
# [4] = system: TRPC4 beta (transient receptor potential cation channel C4), mouse; assay: positive allosteric modulators of mouse TRPC4, confirmation, cell-based, Fluo-4, HEK293 TRPC4beta/mu-opioid (AID 2555;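 active = primary screen hit whose calcium fluorescence ratio, in both repeats, exceeds the weak agonist control mean by 3 SD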); conditions: DAMGO EC20, Fluo-4 calcium flux, at 10 µM; stronger effect = higher value
# [5] = molecular target: Short transient receptor potential channel 4 (Mus musculus) (UniProt Q9QUQ5); assay: inhibitors of mouse TRPC4 channel, confirmation, cell-based, Fluo4, HEK293 TRPC4beta/mu-opioid (AID 2636;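 active = calcium signal cut by more than 3 SD below the full-agonist control yet still positive, in both repeats and the earlier primary screen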); conditions: DAMGO, Fluo4 calcium flux, at 10 µM; stronger effect = higher value
# [6] = molecular target: Short transient receptor potential channel 4 (Mus musculus) (UniProt Q9QUQ5); assay: inhibitors of mouse TRPC4 channel, confirmation, cell-based, second round, Fluo4, HEK293 TRPC4beta/mu-opioid, 1 µM (AID 2637;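 active = calcium signal ratio cut to more than 3 SD under the fully stimulated control mean yet still positive, in both repeats and the primary screen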;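 for inhibition: percent of integrated ratio relative to wells lacking test compound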); conditions: Fluo4 calcium flux, DAMGO, at 1 µM; stronger effect = higher value
# [7] = molecular target: Short transient receptor potential channel 4 (Mus musculus) (UniProt Q9QUQ5); assay: mouse TRPC4 channel activators, dose response, cell-based, HEK293 TRPC4/mu-opioid, Fluo-4 calcium (AID 434937;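 active = primary screen activator hit with a dose response curve and TRPC4 channel activation at any tested dose; inactive = no activation, no dose response, or not a primary hit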)
# [8] = molecular target: Short transient receptor potential channel 4 (Mus musculus) (UniProt Q9QUQ5); assay: TRPC4 positive allosteric modulators, dose response, cell-based, HEK293 TRPC4/mu-opioid, Fluo-4 calcium, EC20 DAMGO (AID 434941);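 note: calcium entry triggered by an EC20 dose of DAMGO at the co-expressed mu-opioid receptor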
# [9] = molecular target: Short transient receptor potential channel 6 (Mus musculus) (UniProt Q61143); assay: inhibition of mouse TRPC6 channel, confirmation, selectivity assay for TRPC4 inhibitor project, cell-based, HEK293, membrane potential dye, duplicate (AID 434948;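 active = active in primary screen and both duplicates, each dropping signal beyond three positive-control SD with fluorescence still positive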); conditions: HEK293 TRPC6, membrane potential dye fluorescence, at 10 µM, stimulated with maximal-effect acetylcholine; stronger effect = higher value
# [10] = molecular target: Short transient receptor potential channel 6 (Mus musculus) (UniProt Q61143); assay: activation of mouse TRPC6 channel, confirmation, selectivity assay for TRPC4 activator project, cell-based, HEK293, membrane potential dye, duplicate (AID 434950;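 active = membrane potential signal rise above negative control mean plus 3 SD in both duplicates, also active in the earlier TRPC4 screen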); conditions: HEK293 TRPC6, membrane potential fluorescence, at 10 µM; stronger effect = higher value
# [11] = molecular target: Short transient receptor potential channel 6 (Mus musculus) (UniProt Q61143); assay: TRPC6 potentiation by TRPC4 potentiator hits, confirmation, selectivity assay for TRPC4 potentiator project, HEK293 cells, membrane potential dye, duplicate (AID 434952;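 active = compound raising the membrane signal above positive-control mean plus 3 SD in both repeats, and a primary screen hit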); conditions: HEK293 TRPC6, membrane potential dye fluorescence, at 10 µM, maximal acetylcholine added after compound; stronger effect = higher value
# [12] = molecular target: Short transient receptor potential channel 4 (Mus musculus) (UniProt Q9QUQ5); assay: calcium flux activators in TRPC4/5HT1a cells, counter-screen for TRPC4 activator project, cell-based, second counter screen, HEK293 TRPC4/5HT1a, Fluo-4 (AID 434977;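 active = calcium signal rise above buffer-control mean plus 5 SD in both duplicates, and also a hit in the primary screen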); conditions: Fluo-4 calcium flux, at 10 µM; stronger effect = higher value
# [13] = calcium flux inhibitors in TRPC4/5HT1a cells, confirmation, counter-screen for TRPC4 inhibitor project, cell-based, second counter screen, HEK293 TRPC4/5HT1a, Fluo-4 (AID 434978;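 active = primary screen active whose calcium signal fell more than 3 SD beyond the full-serotonin control mean in both duplicate plates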;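 for outcome: serotonin given first at submaximal then at maximal dose after compound preincubation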); conditions: Fluo-4 calcium flux, at 10 µM, serotonin added to trigger calcium flux; stronger effect = higher value
# [14] = system: TRPC4 (mouse), co-expressed with 5HT1a in HEK293; assay: calcium flux potentiators in TRPC4/5HT1a cells, confirmation, counter-screen for TRPC4 potentiator project, cell-based, second counter screen, HEK293 TRPC4/5HT1a, Fluo-4 (AID 434979;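 active = signal rise over 3 SD above mean of control wells given weak agonist, in both repeats and first screen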); conditions: Fluo-4 calcium flux, at 10 µM, serotonin added at its EC20 dose; stronger effect = higher value
# [15] = calcium flux activation in mu-opioid HEK293 cells, confirmation, counter-screen for TRPC4 activator project, cell-based, HEK293 mu-opioid receptor line (AID 449723;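 active = hit in primary screen, with calcium signal over 5 SD above buffer well mean in both duplicates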;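 note: counter screen cells carry the mu-opioid receptor alone and lack TRPC4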); conditions: Fluo-4 calcium fluorescence, at 10 µM; stronger effect = higher value
# [16] = calcium flux enhancement in mu-opioid HEK293 cells, confirmation, counter-screen for TRPC4 allosteric potentiator project, cell-based, HEK293 mu-opioid receptor line (AID 449724;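 active = calcium signal rise more than 3 SD above the low-dose agonist control mean, in both duplicate plates and the primary screen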); conditions: Fluo-4 calcium flux, at 10 µM, compound added before EC20 DAMGO stimulus; stronger effect = higher value
# Chain of Short transient receptor potential channel 6 (Mus musculus) (Q61143 whole entry, looked up): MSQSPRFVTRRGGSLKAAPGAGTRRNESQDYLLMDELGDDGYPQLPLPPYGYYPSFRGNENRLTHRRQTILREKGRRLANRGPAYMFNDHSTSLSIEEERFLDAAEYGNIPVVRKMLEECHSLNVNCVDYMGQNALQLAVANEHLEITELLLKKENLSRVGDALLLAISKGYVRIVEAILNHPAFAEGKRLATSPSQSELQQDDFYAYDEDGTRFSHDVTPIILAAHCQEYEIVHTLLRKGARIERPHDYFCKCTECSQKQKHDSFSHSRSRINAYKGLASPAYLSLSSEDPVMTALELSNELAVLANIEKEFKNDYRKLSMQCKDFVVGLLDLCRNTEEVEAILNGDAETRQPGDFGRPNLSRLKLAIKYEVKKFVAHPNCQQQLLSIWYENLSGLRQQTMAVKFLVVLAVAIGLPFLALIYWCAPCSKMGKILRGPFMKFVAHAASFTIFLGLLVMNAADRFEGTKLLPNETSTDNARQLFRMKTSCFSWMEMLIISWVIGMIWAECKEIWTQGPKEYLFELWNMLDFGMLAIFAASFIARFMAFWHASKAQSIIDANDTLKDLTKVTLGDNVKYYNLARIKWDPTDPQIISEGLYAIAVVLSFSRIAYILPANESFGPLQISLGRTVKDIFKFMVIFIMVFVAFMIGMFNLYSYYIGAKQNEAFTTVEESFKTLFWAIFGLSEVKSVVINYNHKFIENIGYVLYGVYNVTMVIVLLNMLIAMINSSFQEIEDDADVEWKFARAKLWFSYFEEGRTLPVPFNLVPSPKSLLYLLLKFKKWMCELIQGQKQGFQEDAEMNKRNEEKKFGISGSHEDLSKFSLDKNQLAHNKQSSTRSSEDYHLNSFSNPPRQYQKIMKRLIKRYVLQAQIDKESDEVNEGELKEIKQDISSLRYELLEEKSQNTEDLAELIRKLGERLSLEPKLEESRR
# Chain of Short transient receptor potential channel 4 (Mus musculus) (Q9QUQ5 whole entry, looked up): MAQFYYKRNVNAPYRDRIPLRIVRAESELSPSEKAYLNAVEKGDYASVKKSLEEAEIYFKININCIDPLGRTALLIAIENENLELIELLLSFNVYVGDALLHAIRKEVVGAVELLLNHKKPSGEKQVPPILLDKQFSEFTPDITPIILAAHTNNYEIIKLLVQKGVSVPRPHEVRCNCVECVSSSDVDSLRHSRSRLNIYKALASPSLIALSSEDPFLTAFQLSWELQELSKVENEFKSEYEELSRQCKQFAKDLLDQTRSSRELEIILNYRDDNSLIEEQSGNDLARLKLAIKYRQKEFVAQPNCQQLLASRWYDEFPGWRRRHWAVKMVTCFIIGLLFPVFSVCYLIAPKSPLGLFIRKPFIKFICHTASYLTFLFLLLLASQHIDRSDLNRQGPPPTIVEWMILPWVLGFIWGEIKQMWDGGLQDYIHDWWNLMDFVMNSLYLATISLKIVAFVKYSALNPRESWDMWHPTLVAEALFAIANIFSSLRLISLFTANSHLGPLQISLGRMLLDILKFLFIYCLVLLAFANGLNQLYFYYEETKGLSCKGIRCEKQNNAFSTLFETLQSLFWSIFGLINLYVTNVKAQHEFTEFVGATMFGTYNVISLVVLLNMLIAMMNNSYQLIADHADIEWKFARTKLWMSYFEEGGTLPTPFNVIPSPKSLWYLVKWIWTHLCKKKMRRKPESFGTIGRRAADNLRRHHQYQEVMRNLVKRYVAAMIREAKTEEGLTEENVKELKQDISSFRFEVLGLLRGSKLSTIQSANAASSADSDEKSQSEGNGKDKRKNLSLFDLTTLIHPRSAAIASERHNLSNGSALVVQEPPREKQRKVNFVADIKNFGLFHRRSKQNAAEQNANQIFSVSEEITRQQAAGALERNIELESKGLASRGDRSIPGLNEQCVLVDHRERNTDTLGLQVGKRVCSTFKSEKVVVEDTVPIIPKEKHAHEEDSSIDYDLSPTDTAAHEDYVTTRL
SMILES,outcome [1],outcome [2],outcome [3],outcome [4],inhibition [5],inhibition [6],outcome [7],outcome [8],outcome [9],outcome [10],outcome [11],outcome [12],inhibition [13],outcome [14],outcome [15],outcome [16],outcome [6],outcome [13],inhibition [9],outcome [5]
O=C(O)CN1C(c2ccccc2O)Nc2ccc(Br)cc2C1c1ccccc1 (stereo not given),inactive,inactive,inactive,inactive,96% (active),45% (active),inactive,inactive,inactive,inactive,inactive,inactive,13.5% (active),inactive,inactive,inactive,,,,
O=C(COc1ccc(Cl)cc1)Nc1ccc(C(=O)O)cc1NC(=O)COc1ccc(Cl)cc1,inactive,inactive,inactive,inactive,68% (active),,inactive,inactive,inactive,inactive,inactive,inactive,,inactive,inactive,inactive,inactive,inactive,,
c1ccc2c(c1)nnn2-c1ncnc2sc3c(c12)CCCC3,inactive,inactive,inactive,inactive,71% (active),,inactive,inactive,inactive,inactive,inactive,inactive,21.8% (active),inactive,inactive,inactive,inactive,,,
CCC(C)NC(C(=O)Nc1ccc(Cl)c([N+](=O)[O-])c1)c1ccccc1 (stereo not given),inactive,inactive,inactive,inactive,73% (active),,inactive,inactive,inactive,inactive,inactive,inactive,,inactive,inactive,inactive,inactive,inactive,,
COc1ccc(O)c(C(=O)c2cnc3c(c2)c(=O)[nH]c(=O)n3C)c1,inactive,inactive,inactive,inactive,92% (active),63% (active),inactive,inactive,inactive,inactive,inactive,inactive,20% (active),inactive,inactive,inactive,,,,
Cc1cc(Nc2ccc(C)c(C)c2)c2ccccc2n1,inactive,inactive,inactive,inactive,99% (active),42% (active),inactive,inactive,,inactive,inactive,inactive,30.8% (active),inactive,inactive,inactive,,,35.5% (active),
COc1ccccc1N(C(=O)c1snc(C(N)=O)c1N)C(C(=O)NCc1ccccc1)c1ccc(C)o1 (stereo not given),inactive,inactive,inactive,inactive,,49% (active),inactive,inactive,inactive,inactive,inactive,inactive,25.3% (active),inactive,inactive,inactive,,,,inactive
CCCCC(=O)N(c1ccc(C(=O)O)cc1)c1nc(-c2ccc(Cl)cc2)c(CC)s1,inactive,inactive,inactive,inactive,52% (active),,inactive,inactive,inactive,inactive,inactive,inactive,17.1% (active),inactive,inactive,inactive,inactive,,,
NC1=NC2=C(CCCC2)C2(CCCCC2)S1,inactive,inactive,inactive,inactive,91% (active),,inactive,inactive,,inactive,inactive,inactive,14% (active),inactive,inactive,inactive,inactive,,44.5% (active),
c1ccc2[nH]c(CCCCc3nc4ccccc4[nH]3)nc2c1,inactive,inactive,inactive,inactive,85% (active),55% (active),inactive,inactive,inactive,inactive,inactive,inactive,40.6% (active),inactive,inactive,inactive,,,,
N#Cc1c(N)sc2c1CCCCCC2,inactive,inactive,inactive,inactive,94% (active),44% (active),inactive,inactive,inactive,inactive,inactive,inactive,32.3% (active),inactive,inactive,inactive,,,,
NC(=O)c1nsc(C(=O)N(Cc2ccc(F)cc2)C(C(=O)NCC2CCCO2)c2ccc(O)cc2)c1N (stereo not given),inactive,inactive,inactive,inactive,77% (active),,inactive,inactive,inactive,inactive,inactive,inactive,25.6% (active),inactive,inactive,inactive,inactive,,,
Cc1oc(-c2ccc(Cl)cc2)nc1CN1CCC(C(=O)NCc2cccs2)CC1,inactive,inactive,inactive,inactive,79% (active),,inactive,inactive,inactive,inactive,inactive,inactive,26.7% (active),inactive,inactive,inactive,inactive,,,
Cc1ccc2cc(CN(CCN3CCOCC3)C(=O)NCc3ccccc3)c(=O)[nH]c2c1C,inactive,inactive,inactive,inactive,80% (active),42% (active),inactive,inactive,inactive,inactive,inactive,inactive,34% (active),inactive,inactive,inactive,,,,
CCn1c(=O)n(CCOC)c(=O)c2c3c(sc21)CCCC3,inactive,inactive,inactive,inactive,91% (active),58% (active),inactive,inactive,inactive,inactive,inactive,inactive,16.2% (active),inactive,inactive,inactive,,,,
